# Assays:
# Assay in all cases: DAPPL (digital affinity profiling via proximity ligation, sequencing); 10 mM Tris-HCl pH 7.5, 50 mM NaCl, 1 mM DTT, 4% glycerol, room temperature, 30 min; GST-TFs on glutathione beads, 16-mer random dsDNA library, 0.1% formaldehyde crosslink after washing; high values mean tight binding
# [1] = target: T1, FEV (Homo sapiens, UniProt Q99581 1-238); conditions: protein: recombinant; tags: N-terminal GST; dsDNA, one strand shown
# T1 sequence: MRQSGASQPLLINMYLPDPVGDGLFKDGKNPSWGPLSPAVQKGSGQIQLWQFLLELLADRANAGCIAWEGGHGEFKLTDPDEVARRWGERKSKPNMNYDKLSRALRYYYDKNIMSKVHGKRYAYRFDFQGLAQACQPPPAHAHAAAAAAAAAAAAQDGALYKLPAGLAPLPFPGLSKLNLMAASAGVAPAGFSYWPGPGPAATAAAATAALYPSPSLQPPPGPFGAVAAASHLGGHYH
# How it was run: (§1)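 Human transcription factors fused to GST were expressed in yeast, captured on glutathione beads, given DNA barcodes and pooled with a GST-only negative control. Pools were incubated with 200 nmole of a 16-mer random double-stranded DNA library in Tris/NaCl/DTT/glycerol buffer at room temperature for 30 min. They were then washed, crosslinked with 0.1% formaldehyde, proximity-ligated (BsaI/T4 ligase, 1 h, 37 °C), PCR-amplified and sequenced on an Illumina NextSeq500. Binding signal is each 6-mer's read frequency for a factor divided by its frequency for the GST control.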
# [2] = target: ETV5 (Homo sapiens, UniProt P41161 1-510); conditions: protein: recombinant; tags: N-terminal GST; dsDNA, one strand shown
# ETV5, sequence (P41161 whole entry): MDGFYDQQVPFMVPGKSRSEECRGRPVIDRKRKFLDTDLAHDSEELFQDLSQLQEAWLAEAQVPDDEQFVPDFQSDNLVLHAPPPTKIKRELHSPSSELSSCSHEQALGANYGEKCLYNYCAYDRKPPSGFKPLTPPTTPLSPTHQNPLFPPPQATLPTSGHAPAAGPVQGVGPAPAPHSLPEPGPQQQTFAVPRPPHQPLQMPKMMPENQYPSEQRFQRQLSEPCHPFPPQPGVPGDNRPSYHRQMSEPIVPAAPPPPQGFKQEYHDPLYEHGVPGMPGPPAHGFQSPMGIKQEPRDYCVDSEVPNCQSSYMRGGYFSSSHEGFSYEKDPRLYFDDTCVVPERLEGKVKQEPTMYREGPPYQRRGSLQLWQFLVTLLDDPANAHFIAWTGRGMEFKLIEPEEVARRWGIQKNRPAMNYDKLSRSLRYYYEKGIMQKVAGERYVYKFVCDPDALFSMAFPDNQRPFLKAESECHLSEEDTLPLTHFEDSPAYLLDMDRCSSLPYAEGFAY
# How it was run: as §1
# [3] = target: HSF1 (Homo sapiens, UniProt Q00613 1-529); conditions: protein: recombinant; tags: N-terminal GST; chain copies: 3; dsDNA, one strand shown
# HSF1, sequence (Q00613 whole entry): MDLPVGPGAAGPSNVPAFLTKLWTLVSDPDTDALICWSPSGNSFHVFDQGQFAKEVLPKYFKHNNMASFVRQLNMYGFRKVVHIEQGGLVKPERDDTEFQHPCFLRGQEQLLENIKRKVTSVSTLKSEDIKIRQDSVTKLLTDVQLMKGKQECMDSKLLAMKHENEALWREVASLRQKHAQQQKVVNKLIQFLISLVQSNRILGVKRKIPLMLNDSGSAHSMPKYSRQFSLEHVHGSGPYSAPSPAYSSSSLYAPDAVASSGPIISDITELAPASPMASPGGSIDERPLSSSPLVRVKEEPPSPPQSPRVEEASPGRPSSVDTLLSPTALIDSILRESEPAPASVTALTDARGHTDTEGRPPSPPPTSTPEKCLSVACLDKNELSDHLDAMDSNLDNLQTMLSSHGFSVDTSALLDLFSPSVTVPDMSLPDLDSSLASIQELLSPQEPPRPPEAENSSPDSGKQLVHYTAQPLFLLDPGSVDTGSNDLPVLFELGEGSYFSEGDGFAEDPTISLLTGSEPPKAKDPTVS
# How it was run: as §1
# [4] = target: T2, SPIC (Homo sapiens, UniProt Q8N5J4 1-248); conditions: protein: recombinant; tags: N-terminal GST; dsDNA, one strand shown
# T2 sequence: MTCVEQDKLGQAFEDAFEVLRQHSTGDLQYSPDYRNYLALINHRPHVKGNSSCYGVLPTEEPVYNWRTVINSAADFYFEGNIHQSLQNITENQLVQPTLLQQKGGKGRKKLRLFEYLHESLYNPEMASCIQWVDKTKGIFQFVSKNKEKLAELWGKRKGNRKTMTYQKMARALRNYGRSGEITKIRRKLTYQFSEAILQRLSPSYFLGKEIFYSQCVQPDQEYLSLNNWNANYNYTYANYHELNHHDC
# How it was run: as §1
# [5] = target: ELF4 (Homo sapiens, UniProt Q99607 1-663); conditions: protein: recombinant; tags: N-terminal GST; dsDNA, one strand shown
# ELF4, sequence (Q99607 whole entry): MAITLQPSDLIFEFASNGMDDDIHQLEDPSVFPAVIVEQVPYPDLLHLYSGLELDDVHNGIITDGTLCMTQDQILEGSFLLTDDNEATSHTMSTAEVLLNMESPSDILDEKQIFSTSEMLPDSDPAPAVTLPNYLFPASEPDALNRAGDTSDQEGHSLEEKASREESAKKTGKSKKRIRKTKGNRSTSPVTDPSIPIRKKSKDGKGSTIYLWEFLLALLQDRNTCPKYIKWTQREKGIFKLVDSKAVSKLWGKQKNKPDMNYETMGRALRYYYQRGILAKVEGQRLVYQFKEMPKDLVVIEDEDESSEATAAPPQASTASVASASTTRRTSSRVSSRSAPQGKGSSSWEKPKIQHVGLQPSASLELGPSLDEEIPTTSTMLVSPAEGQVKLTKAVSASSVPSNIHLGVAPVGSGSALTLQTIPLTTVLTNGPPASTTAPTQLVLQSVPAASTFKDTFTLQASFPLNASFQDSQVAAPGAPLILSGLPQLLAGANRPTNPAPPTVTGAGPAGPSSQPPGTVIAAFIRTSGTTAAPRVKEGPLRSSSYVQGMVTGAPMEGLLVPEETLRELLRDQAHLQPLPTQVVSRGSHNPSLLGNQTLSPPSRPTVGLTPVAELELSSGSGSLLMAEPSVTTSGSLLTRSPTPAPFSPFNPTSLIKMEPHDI
# How it was run: as §1
# [6] = target: T3, ELK4 (Homo sapiens, UniProt P28324-2 1-405); conditions: protein: recombinant; tags: N-terminal GST; dsDNA, one strand shown
# T3 sequence: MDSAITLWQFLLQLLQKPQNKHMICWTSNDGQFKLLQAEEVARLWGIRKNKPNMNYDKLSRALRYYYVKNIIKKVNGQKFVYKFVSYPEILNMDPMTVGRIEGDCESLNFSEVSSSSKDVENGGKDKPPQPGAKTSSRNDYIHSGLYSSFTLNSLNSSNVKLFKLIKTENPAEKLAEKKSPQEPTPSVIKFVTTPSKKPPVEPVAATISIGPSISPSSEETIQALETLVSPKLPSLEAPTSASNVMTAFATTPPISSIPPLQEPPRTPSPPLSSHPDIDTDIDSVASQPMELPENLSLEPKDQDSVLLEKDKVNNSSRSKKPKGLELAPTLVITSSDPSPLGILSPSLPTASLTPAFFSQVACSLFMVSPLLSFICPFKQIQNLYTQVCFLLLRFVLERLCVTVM
# How it was run: as §1
# [7] = target: T4, ETV2 (Homo sapiens, UniProt O00321 1-342); conditions: protein: recombinant; tags: N-terminal GST; dsDNA, one strand shown
# T4 sequence: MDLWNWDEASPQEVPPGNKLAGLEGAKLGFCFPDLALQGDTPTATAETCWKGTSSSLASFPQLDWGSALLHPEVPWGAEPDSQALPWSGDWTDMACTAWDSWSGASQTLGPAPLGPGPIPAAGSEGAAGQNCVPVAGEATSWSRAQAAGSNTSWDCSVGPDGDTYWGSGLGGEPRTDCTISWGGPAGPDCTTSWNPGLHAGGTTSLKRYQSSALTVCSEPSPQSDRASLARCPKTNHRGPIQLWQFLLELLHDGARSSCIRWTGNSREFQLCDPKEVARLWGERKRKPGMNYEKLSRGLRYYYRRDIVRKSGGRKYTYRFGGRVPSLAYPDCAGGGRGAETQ
# How it was run: as §1
# [8] = target: T5, ELF3 (Homo sapiens, UniProt P78545 1-371); conditions: protein: recombinant; tags: N-terminal GST; dsDNA, one strand shown
# T5 sequence: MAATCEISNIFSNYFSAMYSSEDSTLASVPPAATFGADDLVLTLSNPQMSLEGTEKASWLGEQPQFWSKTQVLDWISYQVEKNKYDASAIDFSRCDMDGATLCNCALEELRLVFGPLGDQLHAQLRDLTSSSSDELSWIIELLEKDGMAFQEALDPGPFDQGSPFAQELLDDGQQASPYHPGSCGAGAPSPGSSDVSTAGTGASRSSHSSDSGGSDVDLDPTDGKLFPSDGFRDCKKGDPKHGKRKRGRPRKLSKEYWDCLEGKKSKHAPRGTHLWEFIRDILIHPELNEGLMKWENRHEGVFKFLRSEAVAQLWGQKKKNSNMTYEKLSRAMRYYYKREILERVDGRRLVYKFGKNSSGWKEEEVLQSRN
# How it was run: as §1
# [9] = target: CRX (Homo sapiens, UniProt O43186 1-299); conditions: protein: recombinant; tags: N-terminal GST; dsDNA, one strand shown
# CRX, sequence (O43186 whole entry): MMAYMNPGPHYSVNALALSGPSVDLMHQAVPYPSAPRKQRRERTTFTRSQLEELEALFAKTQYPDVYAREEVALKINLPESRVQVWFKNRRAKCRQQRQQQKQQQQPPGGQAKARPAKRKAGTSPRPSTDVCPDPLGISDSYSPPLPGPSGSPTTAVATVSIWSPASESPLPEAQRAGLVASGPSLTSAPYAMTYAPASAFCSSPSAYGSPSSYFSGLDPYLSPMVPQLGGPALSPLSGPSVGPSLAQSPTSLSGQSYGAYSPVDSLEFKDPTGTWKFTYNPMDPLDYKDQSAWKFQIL
# How it was run: as §1
# [10] = target: ETV1 (Homo sapiens, UniProt P50549 1-477); conditions: protein: recombinant; tags: N-terminal GST; dsDNA, one strand shown
# ETV1, sequence (P50549 whole entry): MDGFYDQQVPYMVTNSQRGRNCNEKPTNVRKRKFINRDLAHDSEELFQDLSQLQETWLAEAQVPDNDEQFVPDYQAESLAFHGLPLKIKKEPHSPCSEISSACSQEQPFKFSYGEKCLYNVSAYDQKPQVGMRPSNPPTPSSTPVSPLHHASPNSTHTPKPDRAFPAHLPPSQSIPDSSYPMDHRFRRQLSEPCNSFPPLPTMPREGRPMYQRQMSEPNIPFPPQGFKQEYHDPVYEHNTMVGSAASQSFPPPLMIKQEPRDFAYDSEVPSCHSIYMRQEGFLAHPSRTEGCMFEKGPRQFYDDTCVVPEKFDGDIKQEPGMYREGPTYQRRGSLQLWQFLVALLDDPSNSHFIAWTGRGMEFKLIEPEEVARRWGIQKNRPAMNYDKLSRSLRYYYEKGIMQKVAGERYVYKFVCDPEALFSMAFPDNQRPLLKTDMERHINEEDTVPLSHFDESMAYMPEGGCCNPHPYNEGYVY
# How it was run: as §1
sequence,measurement,setting,value
TGGATG,binding signal,[1],"1.35 fold enrichment (6-mer frequency, TF over GST control)"
same,binding signal,[2],"1.42 fold enrichment (6-mer frequency, TF over GST control)"
same,binding signal,[3],"1.52 fold enrichment (6-mer frequency, TF over GST control)"
same,binding signal,[4],"1.46 fold enrichment (6-mer frequency, TF over GST control)"
same,binding signal,[5],"1.49 fold enrichment (6-mer frequency, TF over GST control)"
same,binding signal,[6],"1.23 fold enrichment (6-mer frequency, TF over GST control)"
same,binding signal,[7],"1.49 fold enrichment (6-mer frequency, TF over GST control)"
same,binding signal,[8],"1.65 fold enrichment (6-mer frequency, TF over GST control)"
same,binding signal,[9],"1.45 fold enrichment (6-mer frequency, TF over GST control)"
same,binding signal,[10],"1.54 fold enrichment (6-mer frequency, TF over GST control)"

# Reference: publication PMC7862700, “An all-to-all approach to the identification of sequence-specific readers for epigenetic DNA modifications on cytosine”
